The nature of experiment [1]: qHTS assay to identify small molecule antagonists of the thyroid receptor (TR) signaling pathway (AID 743065). Further: nearly all actives have a fitted effect of over 55% in size. Further: potency means the concentration at half of the fitted maximal effect. In a few lines: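 GH3.TRE-Luc rat pituitary cells carrying two TR response elements driving luciferase were plated for 4 h, given compound plus 1 nM T3 (final), and incubated 23.5 h at 37 C. ONE-Glo luminescence measured reporter inhibition; CellTiter-Fluor fluorescence tracked cytotoxicity.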
For orientation: qHTS replaces the single test concentration by a dilution series.

Experiment [2] has as its system thyroid hormone receptor (rat, GH3 cells). The experiment can be described thus: qHTS assay to identify small molecule agonists of the thyroid receptor (TR) signaling pathway (AID 743066; calls by dose curve).
Experiment [3] is described as follows: qHTS assay to identify small molecule antagonists of the estrogen receptor alpha (ER-alpha) signaling pathway - cell viability counter screen (AID 743074; calls by dose curve; further: nearly all actives have a fitted effect of over 45% in size).
Experiment [4] is described as follows: qHTS assay to identify small molecule antagonists of the estrogen receptor alpha (ER-alpha) signaling pathway using the BG1 cell line - cell viability counter screen (AID 743081).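 Further: compound given together with 17beta-estradiol as the ER stimulus; nearly all actives have a fitted effect of over 45% in size.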
A further experiment deals with Aromatase (Homo sapiens) (UniProt P11511). As to the kind of experiment: qHTS assay to identify aromatase inhibitors (AID 743083). Further: nearly all actives have a fitted effect of over 55% in size.
Experiment [5] has as its target Aryl hydrocarbon receptor (Homo sapiens) (UniProt P35869). The experiment can be described thus: qHTS assay to identify small molecule that activate the aryl hydrocarbon receptor (AhR) signaling pathway (AID 743085).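 Further: HG2L7.5c1 human HepG2 liver cells with stably integrated DRE-driven firefly reporter; nearly all actives have a fitted effect of over 15% in size.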 A digest of the protocol:
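Measured in HG2L7.5c1 cells: CellTiter-Fluor signal (30 min incubation, 37C) for viability, then luciferase luminescence (30 min, room temperature). Compound contact time was 24 h at 37C, following a 5 h pre-incubation.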

Experiment [6] is described as follows: qHTS assay to identify small molecule that activate the aryl hydrocarbon receptor (AhR) signaling pathway - cell viability counter screen (AID 743086).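 Further: HepG2 liver cells carrying the AhR DRE luciferase reporter; nearly all actives have a fitted effect of over 45% in size.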 A digest of the protocol: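 HepG2-AhR-luc (HG2L7.5c1) cells, 4000/well, were preincubated 5 h at 37C, exposed to compound in qHTS format for 24 hr at 37C, then given CellTiter-Fluor for 30 min; viability was read as fluorescence in the reporter wells.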

Experiment [7] addresses Peroxisome proliferator-activated receptor gamma (Homo sapiens) (UniProt P37231). As to the kind of experiment: qHTS assay to identify small molecule agonists of the peroxisome proliferator-activated receptor gamma (PPARg) signaling pathway (AID 743094; active means well fitted activation curve with a large enough effect in the signal ratio in the repeat runs, not every such curve was filed as active; the % refers to the signal ratio). A digest of the protocol: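 Cells from the PPARg UAS-bla HEK293H line are plated and incubated 5 h at 37C. Compounds in DMSO are pinned in and left 17 h at 37C. LiveBLAzer B/G substrate is then added for 1 h at room temperature before fluorescence is measured.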

Experiment [8] shares this target. As to the kind of experiment: qHTS assay to identify small molecule antagonists of the peroxisome proliferator-activated receptor gamma (PPARg) signaling pathway (AID 743191; calls by dose curve; further: nearly all actives have a fitted effect of over 30% in size). In a few lines:
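GeneBLAzer PPARg UAS-bla HEK293H cells carrying a UAS-driven beta-lactamase reporter were plated at 3000 cells/well, preincubated 5 h at 37C, then given compound for 17 h at 37C; LiveBLAzer B/G FRET substrate was read after 1 h at room temperature.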

Experiment [9] can be described thus: qHTS assay to identify small molecule antagonists of the peroxisome proliferator-activated receptor gamma (PPARg) signaling pathway - cell viability counter screen (AID 743194). Further: nearly all actives have a fitted effect of over 55% in size. The note with it: Potency: co-treated with 50 nM rosiglitazone. A digest of the protocol:
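PPARg-UAS-bla HEK293H cells were plated, rested 5 h at 37 C, then treated with compounds plus rosiglitazone (50 nM final) for 17 h at 37 C; viability was then read by CellTiter-Glo luminescence after 30 min at room temperature.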

The nature of experiment [10]: qHTS assay for small molecule agonists of the antioxidant response element (ARE) signaling pathway (AID 743202; active means well fitted activation curve with a large enough effect in the signal ratio in the repeat runs, not every such curve was filed as active; the % refers to the signal ratio). A digest of the protocol: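 Steps: seed ARE-bla HepG2 cells (2,000/well); incubate 5 h at 37 C; add compounds by pin tool; incubate 16 h at 37 C; add FRET substrate; read fluorescence after 2 h at RT.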
Experiment [11] can be described thus: qHTS assay for small molecule agonists of the antioxidant response element (ARE) signaling pathway - cell viability counter screen (AID 743203; calls by dose curve; further: nearly all actives have a fitted effect of over 55% in size). A digest of the protocol:
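Cytotoxicity was tested in parallel with the ARE reporter screen. ARE-bla HepG2 cells were exposed to compounds for 16 hrs, and viability was taken from CellTiter-Glo luminescence.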

Experiment [12] is described as follows: qHTS assay for small molecule activators of the heat shock response signaling pathway - cell viability counter screen (AID 743209). Further: nearly all actives have a fitted effect of over 50% in size. In a few lines:
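Cytotoxicity counter screen run in parallel with the HSE beta-lactamase reporter, using the same wells. HeLa HSE-bla cells received compound for 5 h at 37 C; ATP-based CellTiter-Glo luminescence was measured after 30 min at room temperature.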

Experiment [13] is described as follows: qHTS assay to identify small molecule agonists of the peroxisome proliferator-activated receptor delta (PPARd) signaling pathway - cell viability counter screen (AID 743211). Further: nearly all actives have a fitted effect of over 55% in size. A digest of the protocol:
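Following 5 h plating at 37 C and 5% CO2, PPARd UAS-bla HEK293H cells took up test compounds for 17 h. Viability was quantified by luminescence 30 min after CellTiter-Glo addition at room temperature.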

The target of experiment [14] is Estrogen receptor (Homo sapiens) (UniProt P03372). As to the kind of experiment: qHTS assay to identify small molecule antagonists of the estrogen receptor alpha (ER-alpha) signaling pathway (AID 743069; active means well fitted curve in the direction sought with a large enough effect in the signal ratio in the repeat runs, not every such curve was filed as active; the % refers to the signal ratio). A digest of the protocol:
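Screening used a UAS-driven beta-lactamase reporter integrated into HEK293 cells expressing ER-alpha, stimulated with 17beta-estradiol alongside test compounds over 18 hr at 37C; signal came from LiveBLAzer B/G FRET fluorescence.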

Experiment [15] has the same target. The experiment can be described thus: qHTS assay to identify small molecule agonists of the estrogen receptor alpha (ER-alpha) signaling pathway (AID 743075; calls by dose curve).
Experiment [16] has the same target. The experiment can be described thus: qHTS assay to identify small molecule agonists of the estrogen receptor alpha (ER-alpha) signaling pathway using the BG1 cell line (AID 743079). Further: nearly all actives have a fitted effect of over 20% in size. The note with it: BG1Luc4E2 cells, ERE-luciferase agonist, 22 h; at 70.3 µM (top of the series).
A short description of experiment [17]: qHTS assay to identify small molecule antagonists of the estrogen receptor alpha (ER-alpha) signaling pathway using the BG1 cell line (AID 743080; calls by dose curve;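 further: BG1 cells stimulated with 17beta-estradiol alongside compound; nearly all actives have a fitted effect of over 25% in size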). In a few lines:
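BG1Luc4E2, endogenous ER-alpha, 4xERE-luc; 5 d charcoal-stripped FBS, phenol red free; 24 h plating; cpd + 17beta-estradiol 21.5 h, 37 C/5% CO2; CellTiter-Fluor viability 30 min, then ONE-Glo luciferase 30 min RT.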

Experiment [18] is described as follows: qHTS assay to identify aromatase inhibitors - cell viability counter screen (AID 743084).
The nature of experiment [19]: qHTS assay for small molecule activators of the heat shock response signaling pathway (AID 743210; active means well fitted activation curve with a large enough effect in the signal ratio in the repeat runs, with a control signal flat, not every such curve was filed as active; the % refers to the signal ratio;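 further: HeLa cells with beta-lactamase reporter driven by heat shock elements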). A digest of the protocol: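 Activation of heat shock element-controlled beta-lactamase expression is measured in HeLa cells by LiveBLAzer FRET fluorescence, with compound exposure lasting 5 h at 37 C and substrate loading 2.5 h at room temperature.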

Each structure is given as a SMILES string. Results filed as inconclusive are left out. Unmarked numbers belong to inactive results. Calls of active or inactive are those of the source. Unless noted, the call rests on the fitted dose curve; in most records, active means well fitted curve in the direction sought with a large enough effect in the repeat runs; inconclusive means weak or mixed curves; inactive means no such curve, though single readings can be large; an effect the other way counts as inactive or inconclusive.
On the % scale 0 is the no-effect control and ±100 the full control effect.

Chain of Aromatase (Homo sapiens) (P11511 whole entry, looked up): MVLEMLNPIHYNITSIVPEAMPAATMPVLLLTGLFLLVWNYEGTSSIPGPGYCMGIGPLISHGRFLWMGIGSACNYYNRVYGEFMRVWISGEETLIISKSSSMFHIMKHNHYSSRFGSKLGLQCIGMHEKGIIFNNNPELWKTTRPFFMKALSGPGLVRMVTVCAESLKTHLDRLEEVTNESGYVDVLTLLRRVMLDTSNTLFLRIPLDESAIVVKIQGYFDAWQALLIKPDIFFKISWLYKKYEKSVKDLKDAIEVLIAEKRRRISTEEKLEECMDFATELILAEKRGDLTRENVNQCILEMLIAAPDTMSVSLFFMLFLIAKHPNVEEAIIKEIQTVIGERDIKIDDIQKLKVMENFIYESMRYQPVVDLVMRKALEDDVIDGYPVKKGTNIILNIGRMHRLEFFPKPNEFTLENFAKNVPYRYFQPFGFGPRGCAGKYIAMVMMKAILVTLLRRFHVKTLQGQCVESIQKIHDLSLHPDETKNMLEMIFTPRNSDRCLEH
Chain of Peroxisome proliferator-activated receptor gamma (Homo sapiens) (P37231 whole entry, looked up): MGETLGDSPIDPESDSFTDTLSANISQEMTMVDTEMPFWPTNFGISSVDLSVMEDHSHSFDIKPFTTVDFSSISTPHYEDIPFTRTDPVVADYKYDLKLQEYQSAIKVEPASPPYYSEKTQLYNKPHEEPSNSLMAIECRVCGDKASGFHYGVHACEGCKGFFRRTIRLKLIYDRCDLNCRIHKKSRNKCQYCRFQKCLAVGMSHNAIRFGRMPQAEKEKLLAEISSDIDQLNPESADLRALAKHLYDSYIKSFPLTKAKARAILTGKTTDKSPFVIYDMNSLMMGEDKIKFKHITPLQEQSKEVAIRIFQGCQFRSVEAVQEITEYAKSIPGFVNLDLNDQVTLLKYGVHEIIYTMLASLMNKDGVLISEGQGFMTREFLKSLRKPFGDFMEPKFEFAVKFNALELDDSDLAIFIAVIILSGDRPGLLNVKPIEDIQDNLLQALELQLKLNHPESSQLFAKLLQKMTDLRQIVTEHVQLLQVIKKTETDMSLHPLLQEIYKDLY
Chain of Estrogen receptor (Homo sapiens) (P03372 whole entry, looked up): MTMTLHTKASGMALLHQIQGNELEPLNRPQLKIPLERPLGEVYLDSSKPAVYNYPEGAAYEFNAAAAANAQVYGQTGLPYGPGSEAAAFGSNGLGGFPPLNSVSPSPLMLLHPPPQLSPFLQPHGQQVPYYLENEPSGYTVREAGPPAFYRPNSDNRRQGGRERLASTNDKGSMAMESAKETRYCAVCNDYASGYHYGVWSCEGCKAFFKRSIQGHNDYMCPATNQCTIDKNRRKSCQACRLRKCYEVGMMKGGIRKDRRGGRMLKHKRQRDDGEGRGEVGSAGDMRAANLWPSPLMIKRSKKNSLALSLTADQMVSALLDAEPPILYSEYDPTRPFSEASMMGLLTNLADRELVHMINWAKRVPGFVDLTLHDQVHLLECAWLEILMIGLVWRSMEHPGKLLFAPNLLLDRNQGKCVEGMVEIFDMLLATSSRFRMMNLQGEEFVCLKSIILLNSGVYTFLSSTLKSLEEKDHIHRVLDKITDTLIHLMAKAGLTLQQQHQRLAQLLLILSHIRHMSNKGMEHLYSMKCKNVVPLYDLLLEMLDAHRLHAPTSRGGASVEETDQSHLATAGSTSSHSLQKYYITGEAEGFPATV
Chain of Aryl hydrocarbon receptor (Homo sapiens) (P35869 whole entry, looked up): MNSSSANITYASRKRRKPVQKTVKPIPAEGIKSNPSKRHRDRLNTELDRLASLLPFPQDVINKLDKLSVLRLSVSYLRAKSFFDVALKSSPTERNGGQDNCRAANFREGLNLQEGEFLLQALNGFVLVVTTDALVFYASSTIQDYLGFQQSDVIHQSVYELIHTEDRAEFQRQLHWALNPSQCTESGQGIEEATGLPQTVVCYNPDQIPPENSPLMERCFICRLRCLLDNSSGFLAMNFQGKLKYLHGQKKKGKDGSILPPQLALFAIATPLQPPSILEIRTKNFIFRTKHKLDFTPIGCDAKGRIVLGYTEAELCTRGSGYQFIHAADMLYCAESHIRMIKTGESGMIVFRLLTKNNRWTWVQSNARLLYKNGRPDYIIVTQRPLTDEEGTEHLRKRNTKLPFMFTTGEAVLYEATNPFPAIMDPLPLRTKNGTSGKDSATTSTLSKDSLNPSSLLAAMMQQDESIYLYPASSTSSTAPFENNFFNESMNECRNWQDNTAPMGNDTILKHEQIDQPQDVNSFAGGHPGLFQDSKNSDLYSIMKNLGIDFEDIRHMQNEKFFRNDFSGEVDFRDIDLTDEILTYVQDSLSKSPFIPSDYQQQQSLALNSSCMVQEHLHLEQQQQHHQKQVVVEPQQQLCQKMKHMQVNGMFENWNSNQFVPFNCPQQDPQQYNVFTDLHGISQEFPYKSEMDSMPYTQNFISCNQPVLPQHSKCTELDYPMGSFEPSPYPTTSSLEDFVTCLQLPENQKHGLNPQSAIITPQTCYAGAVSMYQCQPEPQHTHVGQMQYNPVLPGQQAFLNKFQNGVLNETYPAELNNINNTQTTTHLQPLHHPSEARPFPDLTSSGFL

Regarding `O=C(CCN1CC1)OCC(CO)(COC(=O)CCN1CC1)COC(=O)CCN1CC1`, the Potency result (in experiment [1]; in [2]; in [4]; in the experiment with Aromatase (Homo sapiens); in experiment [5]; in [8]) was “inactive” throughout. Also, the Potency entry in experiment [9], in [10], in experiment [11], in experiment [12] and in experiment [13] was “inactive” in each case. Further, the molecule was classed as inactive in [3], in [6] and in experiment [7].
In the case of `CC(CCc1ccccc1)NC(C)C(O)c1ccc(O)cc1` (stereo not given), the Potency entry (in experiment [2]; in experiment [14]; in experiment [15]; in [17]; in experiment [4]; with Aromatase (Homo sapiens)) was “inactive” throughout. Besides, the Potency result in [18], in experiment [5], in experiment [9], in [11], in experiment [12] and in experiment [13] was “inactive” throughout. Moreover, the molecule was classed as inactive in [3], in [6], in [7] and in experiment [19]. Besides, the activation in [16] is -7.77%.
`COc1cc(C[C@@H](C)N)c(OC)cc1C`: in experiment [1], the Potency was 65.4 µM (active). Also, the Potency entry (in experiment [14]; in experiment [17]; in experiment [4]; with Aromatase (Homo sapiens); in experiment [18]; in [8]) was “inactive” each time. The Potency result in [9], in [11] and in experiment [12] was “inactive” each time. The molecule was classed as inactive in [3], in experiment [6], in [7] and in experiment [19].
For the molecule `CC1=NNC(=O)N(/N=C/c2cccnc2)C1`, the Potency result (in experiment [1]; in experiment [2]; in experiment [4]; in the experiment with Aromatase (Homo sapiens); in experiment [18]; in experiment [9]) was “inactive” throughout. Moreover, the Potency entry in experiment [10], in experiment [11], in [12] and in [13] was “inactive” each time. The outcome in [3], in experiment [6], in experiment [7] and in experiment [19] was inactive.
On to `N#CCNCC#N`, for which the Potency entry (in experiment [1]; in experiment [14]; in experiment [15]; in [17]; with Aromatase (Homo sapiens); in experiment [18]) was “inactive” throughout. For the same molecule, the Potency entry in experiment [5], in experiment [8], in experiment [9], in experiment [10], in experiment [12] and in [13] was “inactive” throughout. Also, the result in experiment [3], in experiment [6], in experiment [7] and in [19] was inactive. In addition, the activation in experiment [16] was -9.97%.
As for `CC(C=O)Cc1ccc2c(c1)OCO2` (stereo not given), the Potency entry (in experiment [1]; in [2]; in experiment [4]; with Aromatase (Homo sapiens); in [5]; in [9]) was “inactive” throughout. Further, the Potency entry in [10], in experiment [11], in experiment [12] and in [13] was “inactive” in each case. The molecule was called inactive in experiment [3], in experiment [6], in experiment [7] and in experiment [19].
Take `N#CCCC#N`: the Potency result (in [2]; in experiment [14]; in experiment [15]; in experiment [17]; in [4]; in the experiment with Aromatase (Homo sapiens)) was “inactive” throughout. Also, the Potency result in experiment [18], in experiment [5], in experiment [8], in experiment [9], in experiment [10] and in [12] was “inactive” each time. Besides, the Potency result in [13] was “inactive”. In addition, the molecule was classed as inactive in experiment [3], in experiment [6] and in experiment [7]. For the same molecule, in experiment [16], the activation is -3.68%.
With `CN(N=O)C(N)=O`, the Potency entry (in [1]; in [2]; in experiment [4]; in the experiment with Aromatase (Homo sapiens); in [18]; in experiment [5]) was “inactive” throughout. Moreover, the Potency result in experiment [8], in experiment [9], in experiment [10], in experiment [11], in [12] and in experiment [13] was “inactive” each time. The outcome in [6] and in experiment [7] was inactive.
Regarding `COC(=O)COc1ccc(Cl)cc1Cl`, the Potency result in experiment [1], in experiment [2], in experiment [4], in [10], in [11] and in experiment [12] was “inactive” each time. Besides, the Potency entry in experiment [13] is “inactive”. For the same molecule, the result in experiment [3] and in experiment [6] was inactive.

The record behind these values is PubChem BioAssay (Tox21).
